According to PubChem BioAssay (NCI):
This is part of a sample that, as a whole, favours compounds with a hit. Of some 83,000 tested, about 20% had one in any assay.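 How to read the values: 0–100, growth inhibition (40 = 60% inhibited); 0, no net growth; -100 to 0, cell death (-40 = 40% of starting cells died; -100 = all dead).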 Active and inactive are the calls of the source.

system: NCI/ADR-RES ovarian; assay: NCI-60 one-dose screen, 48 h (100 = growth as untreated, 0 = no growth, -100 = all killed); conditions: 10 µM unless noted
Procedure: Growth inhibition of the NCI/ADR-RES human […] tumor cell line is measured as a screen for anti-cancer activity. Cells are grown in 96 well plates and exposed to the test compound for 48 hours. Compounds are tested at a single concentration, which is 10^-5 M for most compounds. The reported endpoint is percent growth (GI% or GIPRCNT), where numbers from 0 - 100% represent growth inhibition, and numbers from -100% - 0 represent cell death. For example, a value of 40 represents 60% growth inhibition. A value of 0 means no net growth occurred over the course of the experiment. A value of -40 indicates 40% of cells at the beginning of the experiment died by the end of the experiment. A value of -100 means all cells are dead at the end of the experiment.
NCI-60 Human Tumor Cell Lines Screen was performed using the standard one-dose NCI protocol, which is described in more detail at https://dtp.cancer.gov/discovery_development/nci-60/default.htm.
Compounds with GIPRCNT values below 10 were considered active. Activity score was based on GIPRCNT using the following formula: […]
Score is 0 for GIPRCNT values of 100 or above, 50 for GIPRCNT values of 0, and 100 for GIPRCNT values of -100.

| SMILES | growth |
| --- | --- |
| O=C1[C@@H]2Cc3c([nH]c4ccccc34)[C@@H](c3ccc(Cl)cc3)N2C(=O)CN1C1CCN(Cc2ccccc2)CC1 | 51.2% (inactive) |
| Cc1cc(=O)[nH]c(O)c1C#N | 106% (inactive) |
| COc1cccc(N2CCN(C3=C(Cl)C(=O)c4ncccc4C3=O)CC2)c1 | 81.9% (inactive) |
| CC(C)C(/C=C/c1[nH]ncc1-c1cc(Cl)ccc1O)N1CCOCC1 (stereo not given) | 88.1% (inactive) |
| NC1C2CCC1CN(c1cnc(C(=O)Nc3cc(F)cc4cccnc34)cn1)C2 (stereo not given) | 79.4% (inactive) |
| COc1cc(OC)cc(-c2cc(-c3c[nH]c4ccccc34)nc(-c3c[nH]c4ccccc34)c2C#N)c1 | 97.1% (inactive) |
| Cc1cc2nc3c4cc(C#N)ccc4n(CCN(C)C)c3nc2cc1C | 5.29% (active) |
| CS(=O)(=O)c1nccc(-c2c(-c3cccc(OCc4ccc(Cl)c(C(F)(F)F)c4)c3)nc3sccn23)n1 | 98.2% (inactive) |
| C#CCOc1ccccc1/C=N/Nc1nc(-c2ccc(Cl)cc2)cs1 | 94.2% (inactive) |
| CC(=O)OCCCCN1C=C/C(=C\C(=O)n2ccc3ccccc32)c2ccccc21 | 109% (inactive) |
| CCOC(=O)c1cnc2c(-c3ccc(Cl)c(Cl)c3)cnn2c1 | 58.5% (inactive) |
| CN1CCN(CCCCCC(=O)Nc2nc(-c3cccc(NS(=O)(=O)c4cccc5c(N(C)C)cccc45)c3)cs2)CC1 | 94.1% (inactive) |
| Cc1ccc2c(n1)C(=O)C(Cl)=C(Nc1ccc(C(=O)OC(C)(C)C)cc1)C2=O | 84.9% [9.25 µM] (inactive) |
| C#Cc1nc(/C=C\CCCCCCC(=O)NO)cs1 | 13.1% (inactive) |
| Brc1cc(-c2cc(-c3ccc4c(c3)OCCO4)[nH]n2)cs1 | 17.4% (inactive) |
| Cn1cc(-c2cc3ncnc(Nc4ccc(NC(=O)Nc5cc(C(C)(C)C)on5)cc4)c3s2)cn1 | 61.6% (inactive) |
| COc1ccc(-c2c(C(N)=O)c(N)n(Cc3nc4ccccc4[nH]3)c(=O)c2C#N)c(OC)c1 | 102% (inactive) |
| CNC(=O)c1cc(Oc2ccc3c(c2)sc2nc(-c4ccc(N(C)C)cc4)cn23)ccn1 | 0.629% (active) |
| CC(C)=CCC[C@](C)(O)[C@H]1CC[C@]2(C)[C@@H]1CC[C@@H]1[C@@]3(C)CC[C@H](N)C(C)(C)[C@@H]3CC[C@]12C | 88.9% (inactive) |
| CN1CCN(c2ccc(Nc3nc(NCCCNS(=O)(=O)c4ccccc4)c4sccc4n3)cc2)CC1 | 86.4% (inactive) |

| SMILES | growth |
| --- | --- |
| C#C[C@]1(O)CC[C@H]2[C@@H]3CC=C4c5sc(Nc6cccc(F)c6)nc5CC[C@]4(C)[C@H]3CC[C@@]21C | 37.9% (inactive) |
| O=C(CCCCCCNC(=O)C(O)(O)C(F)(F)F)Nc1ccc(Cl)cc1 | 24.6% (inactive) |
| Cc1ccc(C)c(NC2=C(Cl)C(=O)c3nc(C)ccc3C2=O)c1 | -6.86% (active) |
| COC(=O)CNC(=O)c1cccc(-c2cc(=O)c3c(OC)c(OC)c(OC)cc3o2)c1 | 99.5% (inactive) |
| Cc1ccc(C(=O)Nc2ccc(CNCCN3CCNCC3)c(C(F)(F)F)c2)cc1C#Cc1cnc2cccnn12 | 71.6% (inactive) |
| C/C(=N\NC(N)=S)c1nnn(-c2ccc([N+](=O)[O-])cc2)c1C | 98.8% (inactive) |
| COc1ccc(/C(=N\NC(N)=S)c2ccc(Cl)cc2)cc1OC | 7.07% (active) |
| COc1ccc(/C=N/NC(=O)c2c(N)nn(C)c2Nc2ccccc2)cc1 | 33% (inactive) |
| CN1CCN(Cc2ccc(NC(=O)c3cncc(C#Cc4cnc5ccc(N6CCOCC6)nn45)c3)cc2C(F)(F)F)CC1 | -15.8% (active) |
| CNC(=O)c1cc(N2CCc3cc(NC(=O)Nc4ccc(N5CCN(C)CC5)c(C(F)(F)F)c4)ccc32)ccn1 | 97.4% (inactive) |
| CCOC(=O)c1ccccc1NC1=C(Cl)C(=O)c2nc(C)ccc2C1=O | 93.9% (inactive) |
| COc1cc(C(C)=C(c2ccc(OCCN(C)C)cc2)c2ccc(OCCN(C)C)cc2)ccc1F | 105% (inactive) |
| CN1CCN(CCNc2nc(-c3cccc(NS(=O)(=O)c4cccc5c(N(C)C)cccc45)c3)cs2)CC1 | 86.9% (inactive) |
| CCOC(=O)C1=C(C)NC(C)=C(C(=O)OCc2ccccc2)C1c1cccc(C#N)c1 (stereo not given) | 22.7% (inactive) |
| CN1CCN(c2ccc(Nc3nc(NCCNS(=O)(=O)c4ccccc4)c4sccc4n3)cc2)CC1 | 101% (inactive) |
| COc1cccc2c1[C@H](OC)[C@]13O[C@@]1(C2=O)[C@H](O)[C@H](C)[C@@](O)(C(=O)[C@@H]1O[C@H]1C)[C@@H]3O | -23% (active) |
| N#Cc1nc(-c2ccccc2)oc1N1CCC(C2(C(F)(F)F)N=N2)CC1 | 102% (inactive) |
| CC[C@]12CC(C(=O)OC)=C3Nc4ccccc4[C@@]34CCN(C14)[C@@H]1c3cc4c(cc3O[C@@H]1[C@H]2O)NC1=C(C(=O)OC)C[C@@]2(CC)C3N(CC[C@@]143)C[C@H]1O[C@H]12 (stereo not given in full) | 1.07% (active) |
| O=C1CSC(c2cn(-c3ccccc3)nc2-c2ccc(Cl)cc2)N1c1ccccc1 (stereo not given) | 104% (inactive) |
| COc1ccc(-c2c3c(cn2Cc2cccc(OC)c2)-c2oncc2CCC3)cc1 | 97% (inactive) |
